# Screens (PubChem BioAssay)
# Shown are actives, neighbours in structure and some others; about 5.9% of the full set was active somewhere.
# GALK inh: galactokinase (human) inhibition; P51570; Purified GALK, Kinase-Glo residual ATP luminescence; Potency, µM (titrated, usually from 57.5 µM), usual class: inhibitors; 270,000 tested, 0.007% active; AID 1868
#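 Luminescence from leftover ATP (Ultra-Glo luciferase/luciferin) served as read-out after a 1 h room-temperature reaction of 5 nM GALK with 35 uM ATP and 100 uM galactose.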
# RORg inh: inhibitors of mouse ROR gamma transcriptional activity | P51450 | Drosophila S2 Gal4-RORgamma UAS-luciferase reporter, 20 h | Potency, µM (doses to about 53.6 µM), usual class: inhibitors | 310,000 tested, 5.4% active | AID 2551; also: nearly all actives have a fitted effect of over 60% in size
#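 Drosophila S2 cells stably expressing Gal4-DBD/mouse RORγ fusion under metallothionein promoter plus UAS-luciferase; compound 1 h, then 700 uM CuSO4 induction for 20 h at ambient temperature; inhibition read as reduced luminescence.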
# TrxR1 substrate: rat thioredoxin reductase 1 substrate activity; 390,000 tested, 0.01% active; O89049; Potency, µM (doses to about 114 µM); AID 588456; purified TrxR1 substrate turnover, NADPH consumption readout; also: nearly all actives have a fitted effect of over 50% in size
# Target sequence (O89049 whole entry, looked up): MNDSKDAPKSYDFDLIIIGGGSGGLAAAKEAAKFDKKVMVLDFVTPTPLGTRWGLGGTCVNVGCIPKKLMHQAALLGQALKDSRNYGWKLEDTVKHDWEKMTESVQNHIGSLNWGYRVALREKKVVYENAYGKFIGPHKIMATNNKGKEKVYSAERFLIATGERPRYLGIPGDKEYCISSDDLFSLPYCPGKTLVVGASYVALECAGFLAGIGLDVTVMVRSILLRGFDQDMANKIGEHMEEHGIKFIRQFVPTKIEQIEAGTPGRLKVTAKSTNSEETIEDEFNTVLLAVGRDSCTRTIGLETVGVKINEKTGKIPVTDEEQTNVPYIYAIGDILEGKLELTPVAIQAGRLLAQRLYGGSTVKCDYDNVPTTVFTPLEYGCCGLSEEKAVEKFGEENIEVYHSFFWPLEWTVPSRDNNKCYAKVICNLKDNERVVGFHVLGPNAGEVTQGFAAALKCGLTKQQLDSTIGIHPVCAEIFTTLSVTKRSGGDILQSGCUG
#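 Rat TrxR1, dispensed at 90 nM, was prereduced with 400 uM NADPH (final) for 5 min at ~22 deg C, then incubated with compound 15 min before 400 uM selenite. A first-read NADPH fluorescence drop versus no-compound background flagged substrates.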
# TrxR1 inh: inhibitors of rat thioredoxin reductase 1; recombinant rTrxR1, NADPH fluorescence consumption, selenite substrate; O89049; Potency, µM (series often up to 114 µM), most hits filed as inhibitors; 390,000 tested, 1% active; also: nearly all actives have a fitted effect of over 65% in size
#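 Rat TrxR1 (90 nM in the dispensed reagent) was pre-reduced with 400 uM NADPH for 5 min at room temperature, then incubated with compound for 15 min. After 400 uM selenite was added, NADPH fluorescence (Ex 340/Em 450 nm) was followed for 8 min.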
# Coupling enz: coupling enzyme interference in Giardia aldolase counter-screen | coupling enzyme system counterscreen, AmpLite Red fluorescence | activity change, negative = inhibition, % at 58.2 µM, hits read low | 290,000 tested, 0.67% active; in the data active = activity change below about -30%
#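 Coupling enzymes only (glyceraldehyde-3-phosphate) + compound, at 57.5 uM final, 10 min RT; add substrate/coupling/AmpLite Red mix, 20 min RT; fluorescence ex 525/em 598 nm. Actives flag coupling-system interference.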
# Gal4-VP16 FLuc: counter-screen for ROR gamma inhibitors: Gal4-VP16 reporter | Drosophila S2 Gal4-VP16 UAS-luciferase, luminescence, 20 h | Potency, µM (doses to about 53.6 µM), hits mostly inhibitors | 310,000 tested, 3.5% active | AID 2546;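 also: Gal4-VP16 expression switched on by copper sulfate through the metallothionein promoter; nearly all actives have a fitted effect of over 50% in size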
# A number is an active result; – = inactive; ? = inconclusive; · = no result shown; [ ] = another dose, or the depositor's remark. Unless noted, calls follow the shape of the dose curve; as a rule, active = well fitted curve in the direction sought with a large enough effect; inconclusive = small, poorly fitted or top-dose-only effect, or another doubt; inactive = no such curve, though single readings can be large; an effect the other way counts as inactive or inconclusive.
SMILES,GALK inh,RORg inh,TrxR1 substrate,TrxR1 inh,Coupling enz,Gal4-VP16 FLuc
Cc1ccc(OCC(=O)c2ccc(Cl)s2)c([N+](=O)[O-])n1,–,?,–,?,–,20µM
COc1ccc(/C=N\NC(=O)c2ccc([N+](=O)[O-])cc2)cc1COc1c(F)c(F)cc(F)c1F,–,3.5µM,–,–,·,4.5µM
CCC(O)CNc1nc(-n2nc(C)cc2C)nc2sc3c(c12)CCCC3 (stereo not drawn),–,2.5µM,·,·,–,?
O=C(Nc1ccc(Cc2ccncc2)cc1)c1ccc(S(=O)(=O)N2CCOCC2)cc1,–,–,–,–,–,7.1µM
CC(=O)n1cc(CO)c2ccccc21,·,–,–,–,–,–
COc1ccc(C(=O)/C=C/Nc2ccc(S(=O)(=O)Nc3onc(C)c3C)cc2)cc1,–,?,–,–,–,–
Cc1ccc(Cl)cc1S(=O)(=O)N1CCC(C(=O)NC2CCN(Cc3ccccc3)CC2)CC1,–,?,–,–,–,22µM
Cc1nn(-c2ccccc2)c(Cl)c1C(=O)Nc1nnc(C2CCCC2)s1,–,7.9µM,–,–,–,?
CCOC(=O)C1CCN(C(=O)Cc2c(C(=O)O)n(CC)c3ccccc23)CC1,–,–,–,–,–,–
O=[N+]([O-])c1ccccc1S(=O)(=O)Nc1cccc(-c2ccc(N3CCOCC3)nn2)c1,·,·,–,–,·,·
Cc1ccc(C(=O)N2CCN3C(=O)c4ccccc4C23c2ccc(Cl)cc2)cc1 (stereo not drawn),–,–,–,–,–,–
CC(=O)c1cccc(-n2c(CCC(=O)O)ccc2-c2ccccc2)c1,·,–,–,50µM,–,–
CN(C)S(=O)(=O)c1cccc(-c2nnc(-c3ccccc3)o2)c1,–,–,–,–,–,?
CCOC(=O)N1CCN(C(=O)CCCCCn2c(=S)[nH]c3ccsc3c2=O)CC1,–,11µM,–,–,–,?
COc1ccc2[nH]c3c(c2c1)CCNC3(C)CCc1ccc(Cl)nc1 (stereo not drawn),–,–,–,–,–,–
COc1ccc(CN(CCC(c2ccccc2)c2ccco2)C(=O)c2ccco2)cc1 (stereo not drawn),–,–,–,?,–,–
CCn1c(COc2ccccc2OC)nc2ccccc21,–,13µM,–,–,–,?
Cc1cccc(NC(=S)N(CCCN2CCOCC2)Cc2cn(C)c3ccccc23)c1,–,11µM,–,–,–,–
CCCN1C(=O)/C(=C/c2c(N3CCNC(=O)C3CC(=O)OC)nc3c(C)cccn3c2=O)SC1=S (stereo not drawn),–,–,·,·,–,–
Fc1ccc(CNC(=S)NC2CCCC2)cc1,–,8.9µM,–,–,–,?
COc1ccc(COC(=O)N/N=C2/C[C@@H](O)[C@@H](O)[C@@H]3[C@@H]4C(=O)N(C5CCCCC5)C(=O)[C@H]4CC[C@H]23)cc1,·,–[10 µM],·,·,–,–[10 µM]
COC(=O)Cc1cc(=O)[nH]c(Nc2nc3ccccc3o2)n1,–,–,–,–,–,?
Cc1cc(C)n(-c2ccc(Cl)c(C(=O)OCC(=O)N3CCCCC3C)n2)n1 (stereo not drawn),–,–[10 µM],–,–,–,–
O=c1[nH]c2cc3c(cc2cc1CN(Cc1cccs1)Cc1nnnn1Cc1ccco1)OCCO3,–,?,–,16µM,–,–
O=C(NC1CCCCC1)C(c1ccncc1)N(Cc1ccccc1)C(=O)c1ccc(-c2ccccc2)[nH]1 (stereo not drawn),–,–,–,?,–,–
SMILES,GALK inh,RORg inh,TrxR1 substrate,TrxR1 inh,Coupling enz,Gal4-VP16 FLuc
NC(=O)C1CCN(c2cc(Cl)ccc2[N+](=O)[O-])CC1,–,–,–,–,–,–
COc1cc([N+](=O)[O-])cc(/C=N/NC(=O)c2ccc(NC(=O)c3ccc(C)cc3)cc2)c1O,–,?,–,–,–,–[10 µM]
Cc1nn(C)c(Cl)c1NC(=O)OCc1ccc(F)cc1,–,?,–,–,–,1.8µM
CCOC(=O)C1(Cc2ccccc2)CCN(Cc2nccn2CC)CC1,–,7.9µM,–,–,–,?
COCCOC(=O)C1=C(C)N(c2ccccc2)C(=S)NC1c1ccccc1C(F)(F)F (stereo not drawn),–,18µM,–,–,–,?
CC1CCCCN1S(=O)(=O)c1ccc2[nH]c(=O)cc(C(=O)NCCc3ccc(Cl)cc3)c2c1 (stereo not drawn),·,·,–,–,·,·
COc1ccc(-c2noc(CSc3nnc(Cc4ccccc4)n3-c3ccc(F)cc3)n2)cc1,·,·,–,–,·,·
CCN[C@@H]1C[C@H](C)S(=O)(=O)c2sc(S(N)(=O)=O)cc21,·,–,·,·,–,–
O=C(N/N=C/c1nn(-c2ccccc2)cc1-c1ccccc1)c1ccncc1,·,1.6µM,–,?,–,3.2µM
Cc1ccc(NS(=O)(=O)c2cccc(C(=O)n3ncc(C#N)c3N)c2)c(C)c1,–,–,–,–,–,–
CC(NC(=S)NC(=O)c1ccccc1Br)c1ccccc1 (stereo not drawn),–,6.3µM,–,–,–,7.1µM
COc1ccc(CNC(=O)CCn2c(=O)[nH]c3ccccc3c2=O)cc1,–,–,–,–,–,–
O=C(Nc1nc(-c2ccc3c(c2)OCCO3)cs1)C1CC(=O)N(c2ccc3c(c2)OCCO3)C1 (stereo not drawn),·,·,–,–,·,·
CN(C)C(=O)c1ccc(-c2ccc3ncnc(NC4CC4)c3c2)cc1,·,–,·,·,–,–
O=C(NC1CCCCCCC1)c1cc(COc2ccc3ncccc3c2)on1,–,?,–,–,–,3.98µM
COc1cc2c(cc1OC)C1=C(C#N)COCN1CC2,–,–,–,13µM,–,–
Cc1cccc2nc(-c3cccnc3)c(NCCC(C)C)n12,–,8.9µM,–,–,–,?
CCOc1ccccc1CNC(=O)c1ccc(-c2nc(CSc3ccc(C)cc3)c(C)o2)cc1,·,·,–,–,·,·
C=CCN1C(=O)N/C(=C/c2ccc(N3CCOCC3)o2)C1=O,·,7.08µM,·,·,–,5.01µM
CCCOc1ccc(C(=O)NC(=S)N2CCN(c3cc4c(cc3F)c(=O)c(C(=O)O)cn4CC)CC2)cc1,–,1.78µM,–,–,–,–
COc1ccc(-c2ccc(C(=O)C3CC3)cc2)cc1,–,–,–,–,–,–
COc1cccc(C(=O)Nc2ccccc2C(=O)NC2CC2)c1,–,–,–,–,·,–
CCN1C(=O)CC(NNC(=O)c2ccc(Cl)cc2)C1=O (stereo not drawn),–,–,–,–,–,–
C/C(=N\NC(=O)Cc1csc(N2CCOCC2)n1)c1ccccc1,–,–,–,–,–,–
CC(=O)c1c(C)[nH]c(C(=O)COC(=O)CCCOc2ccccc2)c1C,–,–,–,–,–,–
c1ccc(OCc2nc3c4c(ncn3n2)-c2ccccc2CC42CCCC2)cc1,–,–,–,–,–,–
Cc1ccc(Cl)cc1NC(=S)Nn1cnnc1,–,12.6µM,–,?,·,?
COc1cccc(OC)c1C(=O)Nc1cc(C)nn1-c1nc2ccccc2[nH]1,–,3.5µM,–,–,–,?
CC(c1nc2ccccc2n1Cc1ccccc1)N1CCCCC1 (stereo not drawn),·,14µM,–,–,–,?
C[C@H](NC(=O)c1nc[nH]c1C(=O)NCC(=O)OCc1ccccc1)C(=O)OC(C)(C)C,·,–,–,–,–,?
